The results in this text go back to PubChem BioAssay (EPA / NIEHS).

The target in test [1] is human Esterase Plasma (ES), BCHE (gene 590) (UniProt P06276). The test can be described thus: NVS_ENZ_hES: NovaScreen (NVS) Enzymatic Assay for human Esterase Plasma (ES) (AID 2283157). The gist of the method: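 Chemicals were added to plasma-extracted human enzyme in a cell-free format, and activity was read colorimetrically after 0.25 hour. Activity loss was referenced to DMSO; concentration-response top dose was 50 uM.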
Chain of human Esterase Plasma (ES), BCHE (gene 590) (P06276 whole entry, looked up): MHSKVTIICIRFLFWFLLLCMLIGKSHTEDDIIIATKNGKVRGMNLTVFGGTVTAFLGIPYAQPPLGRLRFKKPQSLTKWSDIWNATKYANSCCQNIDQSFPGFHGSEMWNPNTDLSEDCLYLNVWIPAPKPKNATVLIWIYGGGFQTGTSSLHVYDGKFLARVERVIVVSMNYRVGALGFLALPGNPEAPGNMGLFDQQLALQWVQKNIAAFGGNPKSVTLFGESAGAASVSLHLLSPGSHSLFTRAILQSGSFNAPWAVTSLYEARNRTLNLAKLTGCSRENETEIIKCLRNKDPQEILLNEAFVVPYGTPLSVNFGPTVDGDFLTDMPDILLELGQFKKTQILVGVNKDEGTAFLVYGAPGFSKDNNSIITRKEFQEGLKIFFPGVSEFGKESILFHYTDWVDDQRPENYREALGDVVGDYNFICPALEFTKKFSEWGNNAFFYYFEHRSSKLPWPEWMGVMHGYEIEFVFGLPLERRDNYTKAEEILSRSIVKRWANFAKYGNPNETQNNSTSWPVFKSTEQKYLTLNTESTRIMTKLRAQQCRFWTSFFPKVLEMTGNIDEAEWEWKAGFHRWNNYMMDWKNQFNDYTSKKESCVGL

The target in test [2] is Glycogen synthase kinase-3 beta (Homo sapiens) (UniProt P49841). The test can be described thus: NVS_ENZ_hGSK3b: NovaScreen (NVS) Enzymatic Assay for human Glycogen Synthase Kinase-3 beta (GSK3b) (AID 2283165). The gist of the method: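 Recombinant enzyme with specific fluorescent substrate, 1 h, product separated by electrophoretic mobility shift. Primary duplicate screen at 25 uM; actives (e.g. 30% inhibition) followed in singleton concentration-response to 50 uM. Signal loss fitted versus DMSO.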
Chain of Glycogen synthase kinase-3 beta (Homo sapiens) (P49841 whole entry, looked up): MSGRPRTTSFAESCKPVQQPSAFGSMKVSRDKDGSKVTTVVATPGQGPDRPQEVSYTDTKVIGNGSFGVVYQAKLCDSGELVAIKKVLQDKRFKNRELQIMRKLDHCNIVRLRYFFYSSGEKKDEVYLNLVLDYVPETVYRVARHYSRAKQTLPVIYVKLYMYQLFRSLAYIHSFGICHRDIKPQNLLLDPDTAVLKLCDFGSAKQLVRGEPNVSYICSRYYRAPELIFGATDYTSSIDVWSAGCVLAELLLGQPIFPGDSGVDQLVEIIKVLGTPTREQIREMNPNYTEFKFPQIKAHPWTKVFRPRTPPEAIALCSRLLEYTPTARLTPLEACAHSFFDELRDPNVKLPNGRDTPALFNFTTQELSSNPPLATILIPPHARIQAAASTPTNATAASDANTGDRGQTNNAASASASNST

Test [3] addresses human Ephrin type-B Receptor 1 (EphB1), EPHB1 (gene 2047) (UniProt P54762). The test can be described thus: NVS_ENZ_hEphB1: NovaScreen (NVS) Enzymatic Assay for human Ephrin type-B Receptor 1 (EphB1) (AID 2283154). The procedure, abridged: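 Cell-free kinase assay with recombinant enzyme, fluorescent substrate and electrophoretic mobility-shift separation of substrate and product; read 1 h after dosing. Single-concentration duplicate screen at 25 uM; loss of signal versus DMSO baseline.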

The target in test [4] is human Dual Specificity Protein Phosphatase 3 (DUSP3), DUSP3 (gene 1845) (UniProt P51452). The test can be described thus: NVS_ENZ_hDUSP3: NovaScreen (NVS) Enzymatic Assay for human Dual Specificity Protein Phosphatase 3 (DUSP3) (AID 2283152). The procedure, abridged: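 Cell-free assay with recombinant human DUSP3 and fluorogenic substrate, read by fluorescence intensity. Primary screen ran duplicate at 25 uM; actives followed up in concentration series; loss of signal versus DMSO scored.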
Chain of human Dual Specificity Protein Phosphatase 3 (DUSP3), DUSP3 (gene 1845) (P51452 whole entry, looked up): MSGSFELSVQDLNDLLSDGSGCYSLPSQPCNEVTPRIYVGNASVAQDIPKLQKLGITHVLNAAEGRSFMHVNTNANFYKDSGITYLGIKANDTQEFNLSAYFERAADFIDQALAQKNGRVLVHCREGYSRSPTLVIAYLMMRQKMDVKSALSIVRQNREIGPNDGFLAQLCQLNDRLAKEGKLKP

For test [5], the target named is human Elastase, ELANE (gene 1991) (UniProt P08246). Description: NVS_ENZ_hElastase: NovaScreen (NVS) Enzymatic Assay for human Elastase (AID 2283153). The procedure, abridged:
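Cell-free elastase from human neutrophils, 1.5 h after dosing, activity read by absorbance. Primary screen in duplicate at 25 uM; hits (e.g., 30% inhibition) rerun in singleton concentration-response up to 50 uM, fitted versus DMSO.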

Test [6] concerns the target human Ephrin type-A Receptor 2 (EphA2), EPHA2 (gene 1969) (UniProt P29317). The test can be described thus: NVS_ENZ_hEphA2: NovaScreen (NVS) Enzymatic Assay for human Ephrin type-A Receptor 2 (EphA2) (AID 2283155). The gist of the method:
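Cell-free recombinant EphA2 kinase with specific substrate, 1 h, fluorescence with electrophoretic mobility-shift separation of substrate and product. Primary screen at 25 uM in duplicate; hits retested in singleton concentration-response up to 50 uM, referenced to DMSO.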

The target of test [7] is human Fibroblast Growth Factor Receptor 1 (FGFR1), FGFR1 (gene 2260) (UniProt P11362). Description: NVS_ENZ_hFGFR1: NovaScreen (NVS) Enzymatic Assay for human Fibroblast Growth Factor Receptor 1 (FGFR1) (AID 2283159). The procedure, abridged: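 Cell-free recombinant kinase with fluorescent substrate, product separated by electrophoretic mobility shift; read 1 hour after dosing, loss of signal relative to DMSO. Initial screen in duplicate at 25 uM, actives followed in concentration series.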
Chain of human Fibroblast Growth Factor Receptor 1 (FGFR1), FGFR1 (gene 2260) (P11362 whole entry, looked up): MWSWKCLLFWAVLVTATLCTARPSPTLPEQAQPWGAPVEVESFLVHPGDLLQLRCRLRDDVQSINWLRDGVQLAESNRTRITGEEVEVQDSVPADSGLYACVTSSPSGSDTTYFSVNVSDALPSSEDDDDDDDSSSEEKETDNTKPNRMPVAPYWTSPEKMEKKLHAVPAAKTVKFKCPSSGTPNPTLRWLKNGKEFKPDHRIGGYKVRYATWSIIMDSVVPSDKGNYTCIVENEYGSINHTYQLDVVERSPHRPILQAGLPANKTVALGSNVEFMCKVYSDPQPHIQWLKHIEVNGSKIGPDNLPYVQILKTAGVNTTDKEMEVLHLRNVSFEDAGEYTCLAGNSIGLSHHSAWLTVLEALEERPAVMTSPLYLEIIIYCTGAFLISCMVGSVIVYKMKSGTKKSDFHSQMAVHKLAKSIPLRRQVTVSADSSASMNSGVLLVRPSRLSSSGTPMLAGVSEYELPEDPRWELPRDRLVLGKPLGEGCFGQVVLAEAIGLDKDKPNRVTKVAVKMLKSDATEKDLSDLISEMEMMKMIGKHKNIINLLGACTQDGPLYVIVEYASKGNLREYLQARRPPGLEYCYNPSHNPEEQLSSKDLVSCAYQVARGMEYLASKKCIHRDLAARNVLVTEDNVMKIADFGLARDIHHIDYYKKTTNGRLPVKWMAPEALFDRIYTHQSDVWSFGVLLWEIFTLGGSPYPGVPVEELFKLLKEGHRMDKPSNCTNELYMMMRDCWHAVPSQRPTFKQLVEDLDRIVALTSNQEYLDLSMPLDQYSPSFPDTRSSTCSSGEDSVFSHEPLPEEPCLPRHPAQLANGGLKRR

Test [8] has as its target human IkappaB Kinase alpha (IKKa), CHUK (gene 1147) (UniProt O15111). The test can be described thus: NVS_ENZ_hIKKa: NovaScreen (NVS) Enzymatic Assay for human IkappaB Kinase alpha (IKKa) (AID 2283167). The procedure, abridged:
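Cell-free recombinant human IKKa with fluorescent substrate, product separated by electrophoretic mobility shift; read 1 hour after dosing. Primary screen duplicate at 25 uM, actives then concentration-response up to 50 uM; loss of signal relative to DMSO.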

For test [9], the target named is Mitogen-activated protein kinase 3 (Homo sapiens) (UniProt P27361). The test can be described thus: NVS_ENZ_hMAPK3: NovaScreen (NVS) Enzymatic Assay for human Mitogen-Activated Protein Kinase 3 (MAPK 3) (AID 2283177). The gist of the method: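 Cell-free enzymatic assay with recombinant protein and specific substrate; fluorescence and electrophoretic mobility shift read-out 1 h after dosing. Primary screen duplicate at 25 uM; actives then run in concentration-response up to 50 uM, loss of signal versus DMSO.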

Test [10] deals with human MAP Kinase-Activated Protein Kinase 2 (MAPKAPK2), MAPKAPK2 (gene 9261) (UniProt P49137). Description: NVS_ENZ_hMAPKAPK2: NovaScreen (NVS) Enzymatic Assay for human MAP Kinase-Activated Protein Kinase 2 (MAPKAPK2) (AID 2283178). The gist of the method:
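Cell-free recombinant human MAPKAPK2 activity measured by fluorescence with electrophoretic mobility shift separation of substrate and product, 1 hr after dosing. Loss of signal versus DMSO; primary screen at 25 uM, concentration-response up to 50 uM.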

Test [11] deals with human MET Proto-Oncogene, Receptor Tyrosine Kinase (MET), MET (gene 4233) (UniProt P08581). The test can be described thus: NVS_ENZ_hMet: NovaScreen (NVS) Enzymatic Assay for human MET Proto-Oncogene, Receptor Tyrosine Kinase (MET) (AID 2283180). The procedure, abridged:
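Cell-free MET kinase assay using recombinant protein and fluorescent substrate, with mobility-shift separation; read 1 h after dosing. Primary duplicate at 25 uM; actives in singleton concentration-response to 50 uM maximum. Signal loss versus DMSO.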

Test [12] has as its target human Ephrin type-B Receptor 2 (EphB2), EPHB2 (gene 2048) (UniProt P29323). The test can be described thus: NVS_ENZ_hEphB2: NovaScreen (NVS) Enzymatic Assay for human Ephrin type-B Receptor 2 (EphB2) (AID 2283156). The gist of the method:
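Recombinant kinase with fluorescent substrate, product separated by electrophoretic mobility shift, read 1 h after dosing. Duplicate 25 uM screen, then singleton concentration-response to 50 uM max; loss of signal versus DMSO.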

The target in test [13] is Histone deacetylase 3 (Homo sapiens) (UniProt O15379). The test can be described thus: NVS_ENZ_hHDAC3: NovaScreen (NVS) Enzymatic Assay for human Histone Deacetylase 3 (HDAC3) (AID 2283163). The gist of the method: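 Recombinant human HDAC3 with fluorescent substrate, 1 h after dosing; product separated from substrate by electrophoretic mobility shift and read by fluorescence. Primary screen at 25 uM in duplicate; actives (e.g. ≥30% inhibition) retested in concentration-response up to 50 uM.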

Test [14] addresses Protein deacetylase HDAC6 (Homo sapiens) (UniProt Q9UBN7). Description: NVS_ENZ_hHDAC6: NovaScreen (NVS) Enzymatic Assay for human Histone Deacetylase 6 (HDAC6) (AID 2283164). The procedure, abridged: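 Recombinant human HDAC6 with fluorescent substrate, 1 h; product separated from substrate by electrophoretic mobility shift. Primary screen in duplicate at 25 uM; actives retested singly in concentration-response up to 50 uM, fitted relative to DMSO.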

In test [15] the target is human LYN Proto-Oncogene, Src family Tyrosine Kinase (LynA), LYN (gene 4067) (UniProt P07948). Description: NVS_ENZ_hLynA: NovaScreen (NVS) Enzymatic Assay for human LYN Proto-Oncogene, Src family Tyrosine Kinase (LynA) (AID 2283173). The gist of the method:
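Recombinant kinase with fluorescent substrate; product separated from substrate by electrophoretic mobility shift and read 1 h after dosing. Duplicate screen at 25 uM, then concentration-response up to 50 uM; activity scored as signal loss against DMSO.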

In test [16] the target is human Matrix Metalloproteinase-1 (MMP1), MMP1 (gene 4312) (UniProt P03956). Description: NVS_ENZ_hMMP1: NovaScreen (NVS) Enzymatic Assay for human Matrix Metalloproteinase-1 (MMP1) (AID 2283181). The gist of the method: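 Human MMP1 enzyme activity measured by fluorescence 1 h after dosing, cell-free, with a specific substrate. Screened in duplicate at 25 uM; hits (e.g. 30% inhibition) run in concentration-response up to 50 uM; loss of signal versus DMSO.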

For test [17], the target named is human Ephrin type-A Receptor 1 (EphA1), EPHA1 (gene 2041) (UniProt P21709). Description: NVS_ENZ_hEphA1: NovaScreen (NVS) Enzymatic Assay for human Ephrin type-A Receptor 1 (EphA1) (AID 2283158).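 Also: activity is signal loss versus DMSO meaning EphA1 kinase inhibition.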 The gist of the method: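 Recombinant kinase, fluorescent substrate, mobility-shift separation, fluorescence read at 1 h. Single-point duplicates at 25 uM; hits (e.g., ≥30% inhibition) run singleton concentration-response, max 50 uM. DMSO = negative control/baseline.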

Usually AC50 stands for the midpoint of the concentration-response curve, whichever way the signal moves.

Where “and” joins values, the source holds several entries; their conditions need not be identical. Identical values can stand only once. Results filed as inconclusive are left out. The source holds several records for some structures; these can differ, active in one and inactive in another. Calls of active or inactive are those of the source. The calls were made as follows: active = hit-call score of the fitted dose curve at least 0.9, where 1 is the maximum; inconclusive = response in the unintended direction; inactive = score below 0.9.

Chain of human Elastase, ELANE (gene 1991) (P08246 whole entry, looked up): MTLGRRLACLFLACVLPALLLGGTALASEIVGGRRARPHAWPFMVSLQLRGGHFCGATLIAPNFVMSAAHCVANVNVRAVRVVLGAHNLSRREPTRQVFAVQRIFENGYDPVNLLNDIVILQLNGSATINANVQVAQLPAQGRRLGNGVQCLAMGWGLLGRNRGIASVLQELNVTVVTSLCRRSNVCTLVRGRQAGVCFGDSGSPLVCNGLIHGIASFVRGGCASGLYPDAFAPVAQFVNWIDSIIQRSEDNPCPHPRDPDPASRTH
Chain of human Ephrin type-B Receptor 1 (EphB1), EPHB1 (gene 2047) (P54762 whole entry, looked up): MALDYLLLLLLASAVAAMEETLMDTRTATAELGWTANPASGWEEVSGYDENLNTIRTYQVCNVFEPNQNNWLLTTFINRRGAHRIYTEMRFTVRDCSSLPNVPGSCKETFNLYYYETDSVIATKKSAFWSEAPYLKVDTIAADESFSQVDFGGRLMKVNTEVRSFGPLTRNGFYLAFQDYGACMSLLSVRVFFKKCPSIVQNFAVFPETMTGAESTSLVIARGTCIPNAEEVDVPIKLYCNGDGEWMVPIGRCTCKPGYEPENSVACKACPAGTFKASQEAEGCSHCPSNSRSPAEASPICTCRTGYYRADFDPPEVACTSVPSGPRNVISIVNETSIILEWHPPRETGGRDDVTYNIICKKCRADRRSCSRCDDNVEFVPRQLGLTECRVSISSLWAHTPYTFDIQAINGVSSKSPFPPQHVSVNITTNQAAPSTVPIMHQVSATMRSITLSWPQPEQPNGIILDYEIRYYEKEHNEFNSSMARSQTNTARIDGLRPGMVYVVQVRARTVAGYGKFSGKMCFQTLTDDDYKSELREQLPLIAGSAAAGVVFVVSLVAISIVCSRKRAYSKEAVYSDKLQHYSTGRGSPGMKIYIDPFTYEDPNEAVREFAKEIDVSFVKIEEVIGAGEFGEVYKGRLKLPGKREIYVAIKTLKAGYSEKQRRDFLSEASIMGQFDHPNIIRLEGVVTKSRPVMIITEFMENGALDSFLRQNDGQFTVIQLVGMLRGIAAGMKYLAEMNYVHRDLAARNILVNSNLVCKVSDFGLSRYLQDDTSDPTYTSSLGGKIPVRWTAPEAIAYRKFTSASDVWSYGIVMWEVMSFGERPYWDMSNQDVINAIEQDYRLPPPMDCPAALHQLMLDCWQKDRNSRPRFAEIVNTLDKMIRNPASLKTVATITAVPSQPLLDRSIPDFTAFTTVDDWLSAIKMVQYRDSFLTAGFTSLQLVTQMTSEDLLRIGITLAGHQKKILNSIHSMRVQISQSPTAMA
Chain of human Ephrin type-A Receptor 2 (EphA2), EPHA2 (gene 1969) (P29317 whole entry, looked up): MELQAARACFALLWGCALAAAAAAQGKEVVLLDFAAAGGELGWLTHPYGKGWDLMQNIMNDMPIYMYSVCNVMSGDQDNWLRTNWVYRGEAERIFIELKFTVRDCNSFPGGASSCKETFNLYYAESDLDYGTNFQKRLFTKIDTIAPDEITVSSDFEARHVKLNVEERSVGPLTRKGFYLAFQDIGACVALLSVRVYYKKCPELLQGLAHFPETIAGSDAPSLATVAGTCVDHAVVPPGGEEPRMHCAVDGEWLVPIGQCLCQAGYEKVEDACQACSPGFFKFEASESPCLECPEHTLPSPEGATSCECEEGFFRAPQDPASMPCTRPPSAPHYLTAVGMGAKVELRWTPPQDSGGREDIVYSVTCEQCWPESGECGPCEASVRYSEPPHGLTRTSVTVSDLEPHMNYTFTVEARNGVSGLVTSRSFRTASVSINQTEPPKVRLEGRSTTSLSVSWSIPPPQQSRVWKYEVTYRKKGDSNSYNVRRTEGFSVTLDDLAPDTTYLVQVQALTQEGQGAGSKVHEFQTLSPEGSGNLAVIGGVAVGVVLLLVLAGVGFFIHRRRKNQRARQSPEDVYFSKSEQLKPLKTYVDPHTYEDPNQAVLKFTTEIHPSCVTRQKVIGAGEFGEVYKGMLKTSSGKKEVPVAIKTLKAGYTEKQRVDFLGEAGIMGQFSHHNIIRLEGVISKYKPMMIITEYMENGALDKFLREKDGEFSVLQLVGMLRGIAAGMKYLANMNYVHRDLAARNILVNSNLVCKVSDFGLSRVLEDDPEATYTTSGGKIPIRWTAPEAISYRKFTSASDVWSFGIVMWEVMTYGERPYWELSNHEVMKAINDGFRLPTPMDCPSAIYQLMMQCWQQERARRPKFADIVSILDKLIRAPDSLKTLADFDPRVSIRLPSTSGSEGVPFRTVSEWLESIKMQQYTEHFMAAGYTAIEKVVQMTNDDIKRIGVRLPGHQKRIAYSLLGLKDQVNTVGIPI
Chain of human IkappaB Kinase alpha (IKKa), CHUK (gene 1147) (O15111 whole entry, looked up): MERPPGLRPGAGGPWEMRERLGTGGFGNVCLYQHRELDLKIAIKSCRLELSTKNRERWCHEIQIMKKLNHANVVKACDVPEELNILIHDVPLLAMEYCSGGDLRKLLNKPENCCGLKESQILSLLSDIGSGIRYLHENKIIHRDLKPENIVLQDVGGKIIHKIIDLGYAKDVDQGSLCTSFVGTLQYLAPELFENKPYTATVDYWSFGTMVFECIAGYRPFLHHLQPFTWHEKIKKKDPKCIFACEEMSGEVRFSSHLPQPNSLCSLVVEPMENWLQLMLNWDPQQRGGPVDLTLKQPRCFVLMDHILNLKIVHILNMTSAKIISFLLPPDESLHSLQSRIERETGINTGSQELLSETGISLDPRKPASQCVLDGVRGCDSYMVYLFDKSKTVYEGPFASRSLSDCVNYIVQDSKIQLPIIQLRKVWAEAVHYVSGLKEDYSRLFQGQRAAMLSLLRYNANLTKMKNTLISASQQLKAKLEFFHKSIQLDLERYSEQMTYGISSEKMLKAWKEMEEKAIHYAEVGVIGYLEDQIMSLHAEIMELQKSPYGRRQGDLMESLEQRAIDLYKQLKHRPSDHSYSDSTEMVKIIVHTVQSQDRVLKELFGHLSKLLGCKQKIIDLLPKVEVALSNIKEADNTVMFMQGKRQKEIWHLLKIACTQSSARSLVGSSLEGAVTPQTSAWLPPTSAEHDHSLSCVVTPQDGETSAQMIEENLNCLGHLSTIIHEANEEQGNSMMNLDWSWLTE

Consider `CC1=C(C(=O)Nc2ccccc2)SCCO1`, for which, in test [1], the AC50 is 23.6 µM (active).

For the molecule `COc1nc(C)nc(NC(=O)NS(=O)(=O)c2ccccc2Cl)n1`, the result in test [2] was inactive.

In the case of `CCCCOC(=O)c1ccccc1C(=O)OCCCC`, in [3], the result was inactive. Also, in test [1], the AC50 was 11 µM (active) and the call was inactive.

As to `CO/C=C(/C(=O)OC)c1ccccc1Oc1cc(Oc2ccccc2C#N)ncn1`, the call in [4], in test [5], in test [6], in [7] and in [8] was inactive. Also, the AC50 in test [1] was 26.3 µM (active) and 26.4 µM (active) and 10 µM (active).

Take `CCCCNC(=O)n1c(NC(=O)OC)nc2ccccc21`: the molecule was called inactive in [5] and in [3].

As to `CNC(=S)S`, the molecule was classed as inactive in [4], in [5], in [2], in test [8], in [9] and in test [10]. For the same molecule, in test [11], the result was inactive.

On to `COP(N)(=O)SC` (stereo not given), for which the molecule was called inactive in test [12].

Consider `COC(=O)C(C)Oc1ccc(Oc2ccc(Cl)cc2Cl)cc1` (stereo not given), for which the result in test [3] was inactive.

With `CCCCNC(=O)OCC#CI`, the outcome in test [7], in test [14] and in test [15] was inactive. Moreover, the AC50 in test [13] was 17.5 µM (active) and 14.6 µM (active); in test [14] it was 25 µM (active).

`COC(=O)C=C(C)OP(=O)(OC)OC`: in test [5], the call was inactive. Also, in test [1], the AC50 was 13.4 µM (active).

In the case of `CC(C)C1(C)N=C(c2nc3ccccc3cc2C(=O)O)NC1=O` (stereo not given), the call in test [16] was inactive.

Take `CCc1nn(C)c(C(=O)NCc2ccc(C(C)(C)C)cc2)c1Cl`: the call in [4] was inactive.

For `COC(=O)c1ccccc1C(=O)OC`, in test [15], the molecule was classed as inactive.

`Cc1ccc(-c2c(Cl)nc(C#N)n2S(=O)(=O)N(C)C)cc1`: the outcome in test [6] and in test [17] was inactive. Moreover, in test [2], the AC50 is 18.2 µM (active).
